Out of some 16,000 compounds screened, about 5,700 (36%) were called active. Inconclusive results (about 24%) are left out. This is one part of the list. A number with no mark means an inactive call. The call rests on the fitted dose curve; in most records, active means well fitted curve in the direction sought with a large enough effect; inconclusive means small, poorly fitted or top-dose-only effect, or effect the other way; inactive means no such curve, though single readings can be large or run the other way.
biological target: Cytochrome P450 1A2 (Homo sapiens) (UniProt P05177); experiment: Cytochrome panel assay with activity outcomes; details: recombinant CYP, pro-luciferin dealkylation, luminescence, p450-cyp1a2; series mostly up to 57.1 µM
Sequence (P05177 whole entry, looked up): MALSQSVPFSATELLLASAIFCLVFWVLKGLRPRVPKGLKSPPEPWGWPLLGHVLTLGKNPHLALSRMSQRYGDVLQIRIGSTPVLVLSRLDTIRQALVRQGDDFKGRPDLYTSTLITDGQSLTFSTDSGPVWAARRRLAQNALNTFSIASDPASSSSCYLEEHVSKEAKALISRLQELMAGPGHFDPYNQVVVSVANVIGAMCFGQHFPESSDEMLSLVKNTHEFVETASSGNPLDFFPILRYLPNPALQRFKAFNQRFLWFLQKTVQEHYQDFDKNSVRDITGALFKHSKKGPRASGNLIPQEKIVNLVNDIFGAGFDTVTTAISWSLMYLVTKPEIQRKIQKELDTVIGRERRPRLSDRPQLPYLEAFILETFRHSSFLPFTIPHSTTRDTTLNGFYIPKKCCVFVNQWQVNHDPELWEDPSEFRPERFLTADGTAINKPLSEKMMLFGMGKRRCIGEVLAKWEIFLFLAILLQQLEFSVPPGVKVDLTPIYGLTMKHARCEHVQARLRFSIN
On the % scale 0 is the no-effect control and ±100 the full control effect.

Row | Compound | AC50 | activity, negative = inhibition
1 | Nc1c(S(=O)(=O)O)cc(Nc2cccc(S(N)(=O)=O)c2)c2c1C(=O)c1ccccc1C2=O | 3.98 µM (active) | 
2 | CO[C@H]1COC(=O)[C@H](C)NC(=O)C/C=C\[C@@H](C)[C@H](OC)COC(=O)[C@@H](OCc2ccccc2)/C=C\[C@@H]1C |  | -11.8% [at 11.4 µM]
3 | O=c1n(-c2ccccc2)c(=O)n2n1CC[C@H]1/C(=N\OCc3ccccc3)[C@H]3O[C@@H]3[C@@H](O)[C@@H]12 |  | -12.4% [at 11.4 µM]
4 | CCCCN(C)Cc1c(C)[nH]c2ccc(Cl)cc2c1=O | 5.01 µM (active) | 
5 | O=c1sc2ccccc2n1CCCOc1ccccc1 | 15.8 µM (active) | 
6 | CCCCn1nc2cc(C(=O)NCc3ccc(C(F)(F)F)cc3C(F)(F)F)ccc2c1OCC | inactive | 
7 | CC1=CC(=O)c2ccccc2C1=O | 0.158 µM (active) | 
8 | O=C(CNCCO)N1CCc2ccccc21 | inactive | 
9 | Cc1noc(C)c1C(=O)N1CCC2(CCCN(Cc3nccs3)C2)CC1 | inactive | 
10 | O=C(c1cccc(F)c1)N1CCC2(CCCN(Cc3nccs3)C2)CC1 | inactive | 
11 | Clc1ccccc1-c1ccc2ncnc(NCCN3CCOCC3)c2c1 | 5.01 µM (active) | 
12 | Cc1ccc(C2C(C(=O)c3sc(C)nc3C)=C(O)C(=O)N2CCN2CCOCC2)o1 (stereo not drawn) | inactive | 
13 | N=c1nc(N)nc(N)n1-c1ccc(S(N)(=O)=O)cc1 |  | -3.8% [at 2.29 µM]
14 | FC(F)(F)c1ccccc1-c1cc(N2CCNCC2)ncn1 | 5.01 µM (active) | 
15 | O=C(CNC(=O)c1ccccc1)NCC(=O)OCc1ccc(Cl)cc1 | inactive | 
16 | O=C(Nc1cccc(NC(=O)c2ccccc2[N+](=O)[O-])n1)c1ccccc1[N+](=O)[O-] | 8.91 µM (active) | 
17 | CC(=O)NNC(=O)CCC(=O)Nc1ccccc1 | inactive | 
18 | CSc1nsc(SC)c1NC(=O)OCc1ccccc1 | 10 µM (active) | 
19 | COc1ccc(NC(=O)N2CCCC3(CCN(C(=O)c4ccc(OC)cc4)CC3)C2)cc1 | inactive | 
20 | CN(C)c1ncc2nc(-c3ccc(Cl)cc3)c(=O)n(Cc3cccs3)c2n1 | 1.58 µM (active) | 

Row | Compound | AC50 | activity, negative = inhibition
21 | COc1ccc(-c2cc(C(F)(F)F)nc(N3CCN(C)CC3)n2)cc1OC | 2.82 µM (active) | 
22 | Cc1ccccc1-c1nc(Nc2ccncc2)c2ccccc2n1 | 0.794 µM (active) | 
23 | CSCCC(NC=C1C(=O)OC(C)(C)OC1=O)C(=O)O (stereo not drawn) | inactive | 
24 | CCS(=O)(=O)N(C)[C@@H]1c2cc(C#N)ccc2OC(C)(C)[C@H]1O | inactive | 
25 | C[N+](C)(C)CCN(Cc1ccc(Cl)cc1)c1ccccn1 | inactive | 
26 | COc1ccccc1-c1ccc2ncnc(N(C)C)c2c1 | 1.26 µM (active) | 
27 | Cn1c2c(c(=O)n(C)c1=O)CN(CCN1CCNCC1)CN2 | inactive | 
28 | CC[C@H]1CN(C)[C@H]2Cc3c([nH]c4ccccc34)C(=O)C[C@H]1[C@H]2C(=O)OC |  | -10.5% [at 11.4 µM]
29 | Cc1ccccc1NC(=O)CSc1nnc(-c2ccccc2)n1-c1ccccc1 | inactive | 
30 | Cc1ccc(C)c(/C(O)=C2/C(=O)C(=O)N(CCN3CCOCC3)C2c2ccco2)c1 (stereo not drawn) | 25.1 µM (active) | 
31 | NNC(=O)[C@@H](O)[C@H](O)[C@H](O)CO |  | -0.774% [at 11.4 µM]
32 | COc1ccccc1N1CCN(CCCCN2C(=O)c3ccccc3C2=O)CC1 | inactive | 
33 | N#C[C@H](Cc1ccc(O)cc1)c1ccc(O)cc1 | 12.6 µM (active) | 
34 | Cc1cc(C)c(NC(=O)NC(=O)c2ccc(F)cc2)c(C)n1 | inactive | 
35 | CC(C)CCNC(=S)NC1CCCC1 | 14.1 µM (active) | 
36 | Cc1cc(C(=O)CSC(=S)SC(C)(C)C)ccc1Cl | 1.58 µM (active) | 
37 | Cc1cnc(CNc2ccnc(-c3ccoc3)n2)cn1 | 12.6 µM (active) | 
38 | COC(=O)c1[nH]c2ccc(Br)cc2c1NC(=O)CN1CCCc2ccccc21 | 5.01 µM (active) | 
39 | CCOc1ccc(N2C(=O)c3cccnc3C2=O)cc1 | inactive | 
40 | Cc1cccc(C)c1NC(=O)Nc1ccc(S(N)(=O)=O)cc1 |  | -10.8% [at 2.29 µM]

Row | Compound | AC50 | activity, negative = inhibition
41 | Cc1nc2c(C(=O)NCc3ccc4c(c3)OCO4)c[nH]n2c(=O)c1Cc1ccccc1F | 12.6 µM (active) | 
42 | COC(=O)c1nn(-c2ccccc2)c(-c2ccccc2)c1C(=O)c1ccccc1 | inactive | 
43 | c1cncc(-c2cc(NCc3cccs3)ncn2)c1 | 1 µM (active) | 
44 | COc1ccccc1-c1ccc2ncnc(NCc3cccnc3)c2c1 | 0.794 µM (active) | 
45 | O=C(O)Cc1ccc2c(c1)N(S(=O)(=O)c1cccc(C(F)(F)F)c1)CC(C(=O)O)O2 (stereo not drawn) | inactive | 
46 | CCN(CC)C(=O)CSc1nc(O)cc(=O)n1CC | inactive | 
47 | Cc1ccc(OCC(=O)NNC(=O)CCC(=O)Nc2ccc(C)cc2C)cc1 | inactive | 
48 | Cc1c(Nc2cc(N3CCCC(C)C3)c3nonc3c2[N+](=O)[O-])c(=O)n(-c2ccccc2)n1C (stereo not drawn) | inactive | 
49 | OC(COCC1COc2ccccc2O1)CN1CCN(c2ccccc2F)CC1 (stereo not drawn) | inactive | 
50 | c1cncc(-c2cc(-n3ccnc3)ncn2)c1 | 0.1 µM (active) | 
51 | O=c1[nH]ncn2cccc12 | inactive | 
52 | COCCn1c(=O)c(C)nc2cnc(Oc3ccc(OC)cc3)nc21 | 15.8 µM (active) | 
53 | COc1cccc(-c2cc(NCc3cccnc3)ncn2)c1 | 0.631 µM (active) | 
54 | CC(=O)Nc1ccc2nc(C3CCCCC3)[nH]c2c1 | inactive | 
55 | C#CCOC(=O)NC(/C=C/CCCC)c1ccccc1 (stereo not drawn) | 15.8 µM (active) | 
56 | CCNc1ncc2ncc(=O)n(Cc3ccc(F)cc3)c2n1 | 1 µM (active) | 
57 | CC(=O)[C@@H]1[C@@H]2C(=O)N(C3CCCCC3)C(=O)[C@@H]2C2c3ccccc3C=CN21 (stereo partly drawn) | 15.8 µM (active) | 
58 | Cc1nc2c(C(=O)N3CCOCC3)cnn2c(C)c1Cc1ccc(Cl)cc1 | 15.8 µM (active) | 

Reference: PubChem BioAssay AID1851 (National Center for Advancing Translational Sciences (NCATS), 2009)
